Potency and affinity values are given separately. Records with an inconclusive call do not appear. Where a call stands in place of a potency, no number is given. Unmarked numbers belong to inactive results. Calls of active or inactive are those of the source.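 Rule for the calls: active = signal loss with fitted half-maximal concentration at or below twice the top valid tested dose in every test run; inconclusive = runs disagree, flat 30 to 70% signal loss, or poor fit; inactive = all runs flat, opposite direction, or potency beyond limit.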
Test: general mammalian cell viability loss – inhibitor set, cherry-pick, set 2, cytotoxicity control for miR-122 modulator project, dose response (AID 720697)
Conditions: HEK293T viability, CellTiter-Glo luminescence, 48 h; series mostly up to 26 µM

SMILES | activity change, negative = cytotoxicity | outcome
CNC(=O)c1nc(C)n(-c2cc(Cl)cc(Cl)c2)n1 | 4.99% [at 6 µM] | –
CC(=O)Nc1ccc2c(c1)C(=O)N(C)[C@H]1CC[C@H](CC(=O)NC3CCCCC3)O[C@@H]1CO2 | – | inactive
Cc1cc(C(F)F)n2ncc(C(=O)NCCc3ccccc3Cl)c2n1 | – | inactive
COc1ccccc1C#Cc1ccc2c(c1)O[C@H](CN(C)Cc1cccnc1)[C@H](C)CN([C@@H](C)CO)S2(=O)=O | – | inactive
C[C@@H]1CCCCO[C@@H](CN(C)CC2CCCCC2)[C@H](C)CN([C@@H](C)CO)C(=O)c2cc(NC(=O)Nc3cccc4ccccc34)ccc2O1 | – | inactive
CC(C)C(=O)Nc1ccc2c(c1)C(=O)N(C)[C@H]1CC[C@H](CC(=O)Nc3cccc(F)c3)O[C@@H]1CO2 | – | inactive

From PubChem BioAssay AID720697 (Broad Institute, 2013)
